Laboratory results reported in ChEMBL document CHEMBL1961873, “Compounds: GSK PKIS; Assays: Nanosyn kinase panel” (2012).

Key:
[1] = target: Serine/threonine-protein kinase PAK 6 (Homo sapiens) (UniProt Q9NQU5); conditions: at 1 µM;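 also: values are mean percent inhibition of PAK6 kinase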
[2] = test system: Tyrosine-protein kinase ABL1 (Homo sapiens), P00519 [E255K]; conditions: at 0.1 µM
[3] = test system: Tyrosine-protein kinase ABL1 (Homo sapiens), P00519 [E255K]; conditions: at 1 µM
[4] = test system: Tyrosine-protein kinase ABL1 (Homo sapiens), P00519 [H396P]; conditions: at 0.1 µM
[5] = test system: Tyrosine-protein kinase ABL1 (Homo sapiens), P00519 [H396P]; conditions: at 1 µM
[6] = test system: Tyrosine-protein kinase ABL1 (Homo sapiens), P00519 [M351T]; conditions: at 0.1 µM
[7] = test system: Tyrosine-protein kinase ABL1 (Homo sapiens), P00519 [M351T]; conditions: at 1 µM
[8] = test system: Tyrosine-protein kinase ABL1 (Homo sapiens), P00519 [Q252H]; conditions: at 0.1 µM
[9] = test system: Tyrosine-protein kinase ABL1 (Homo sapiens), P00519 [Q252H]; conditions: at 1 µM
[10] = test system: Tyrosine-protein kinase ABL1 (Homo sapiens), P00519 [T315I]; conditions: at 0.1 µM
[11] = test system: Tyrosine-protein kinase ABL1 (Homo sapiens), P00519 [T315I]; conditions: at 1 µM
[12] = test system: Tyrosine-protein kinase ABL1 (Homo sapiens), P00519 [Y253F]; conditions: at 0.1 µM
[13] = test system: Tyrosine-protein kinase ABL1 (Homo sapiens), P00519 [Y253F]; conditions: at 1 µM
[14] = target: Tyrosine-protein kinase ABL1 (Homo sapiens) (UniProt P00519); conditions: at 0.1 µM
[15] = target: Tyrosine-protein kinase ABL1 (Homo sapiens) (UniProt P00519); conditions: at 1 µM
[16] = target: ALK tyrosine kinase receptor (Homo sapiens) (UniProt Q9UM73); conditions: at 0.1 µM
Chain of ALK tyrosine kinase receptor (Homo sapiens) (Q9UM73 19-1620 limits assumed): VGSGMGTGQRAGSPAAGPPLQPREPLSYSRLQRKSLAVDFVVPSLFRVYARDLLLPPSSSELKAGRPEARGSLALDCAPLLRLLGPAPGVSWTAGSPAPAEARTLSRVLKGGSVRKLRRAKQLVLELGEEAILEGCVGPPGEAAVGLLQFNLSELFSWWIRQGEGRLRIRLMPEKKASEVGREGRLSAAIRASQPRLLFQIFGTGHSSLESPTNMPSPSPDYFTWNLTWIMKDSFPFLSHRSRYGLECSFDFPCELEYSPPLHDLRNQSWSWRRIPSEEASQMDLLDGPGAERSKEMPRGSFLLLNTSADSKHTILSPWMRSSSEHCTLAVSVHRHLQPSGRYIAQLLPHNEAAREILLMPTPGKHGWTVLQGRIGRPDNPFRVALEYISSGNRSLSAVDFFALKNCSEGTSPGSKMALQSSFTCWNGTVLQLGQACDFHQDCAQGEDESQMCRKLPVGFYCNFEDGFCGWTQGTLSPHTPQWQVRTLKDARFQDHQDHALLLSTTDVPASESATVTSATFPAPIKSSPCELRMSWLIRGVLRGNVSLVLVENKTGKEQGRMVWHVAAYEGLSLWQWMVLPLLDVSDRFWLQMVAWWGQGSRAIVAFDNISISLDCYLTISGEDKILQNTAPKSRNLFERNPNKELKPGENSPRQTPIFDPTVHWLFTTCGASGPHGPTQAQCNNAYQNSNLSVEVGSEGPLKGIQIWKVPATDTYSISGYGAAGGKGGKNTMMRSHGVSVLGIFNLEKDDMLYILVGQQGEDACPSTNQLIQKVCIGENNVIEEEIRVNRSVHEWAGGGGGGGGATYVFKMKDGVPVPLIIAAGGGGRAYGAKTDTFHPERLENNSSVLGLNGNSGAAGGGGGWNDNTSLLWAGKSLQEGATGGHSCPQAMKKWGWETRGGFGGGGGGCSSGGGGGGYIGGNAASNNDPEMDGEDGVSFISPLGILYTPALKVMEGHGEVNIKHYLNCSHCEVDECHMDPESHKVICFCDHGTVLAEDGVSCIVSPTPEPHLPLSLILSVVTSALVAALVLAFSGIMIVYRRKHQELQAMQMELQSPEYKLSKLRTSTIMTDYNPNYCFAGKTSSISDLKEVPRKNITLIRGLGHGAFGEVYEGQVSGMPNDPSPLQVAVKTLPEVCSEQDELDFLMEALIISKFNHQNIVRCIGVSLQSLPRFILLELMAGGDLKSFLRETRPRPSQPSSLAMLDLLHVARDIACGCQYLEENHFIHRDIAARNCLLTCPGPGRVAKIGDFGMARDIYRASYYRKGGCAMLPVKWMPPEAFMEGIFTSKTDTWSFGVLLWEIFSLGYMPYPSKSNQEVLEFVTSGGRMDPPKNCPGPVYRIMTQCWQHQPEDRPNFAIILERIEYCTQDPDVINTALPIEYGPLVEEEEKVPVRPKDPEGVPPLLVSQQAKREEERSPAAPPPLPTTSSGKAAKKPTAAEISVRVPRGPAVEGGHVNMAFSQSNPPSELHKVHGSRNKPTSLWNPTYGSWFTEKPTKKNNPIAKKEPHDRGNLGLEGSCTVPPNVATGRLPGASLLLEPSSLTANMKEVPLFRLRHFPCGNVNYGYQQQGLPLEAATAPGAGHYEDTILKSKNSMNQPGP

[17] = target: ALK tyrosine kinase receptor (Homo sapiens) (UniProt Q9UM73); conditions: at 1 µM
[18] = target: Tyrosine-protein kinase ABL2 (Homo sapiens) (UniProt P42684); conditions: at 0.1 µM
Chain of Tyrosine-protein kinase ABL2 (Homo sapiens) (P42684 whole entry): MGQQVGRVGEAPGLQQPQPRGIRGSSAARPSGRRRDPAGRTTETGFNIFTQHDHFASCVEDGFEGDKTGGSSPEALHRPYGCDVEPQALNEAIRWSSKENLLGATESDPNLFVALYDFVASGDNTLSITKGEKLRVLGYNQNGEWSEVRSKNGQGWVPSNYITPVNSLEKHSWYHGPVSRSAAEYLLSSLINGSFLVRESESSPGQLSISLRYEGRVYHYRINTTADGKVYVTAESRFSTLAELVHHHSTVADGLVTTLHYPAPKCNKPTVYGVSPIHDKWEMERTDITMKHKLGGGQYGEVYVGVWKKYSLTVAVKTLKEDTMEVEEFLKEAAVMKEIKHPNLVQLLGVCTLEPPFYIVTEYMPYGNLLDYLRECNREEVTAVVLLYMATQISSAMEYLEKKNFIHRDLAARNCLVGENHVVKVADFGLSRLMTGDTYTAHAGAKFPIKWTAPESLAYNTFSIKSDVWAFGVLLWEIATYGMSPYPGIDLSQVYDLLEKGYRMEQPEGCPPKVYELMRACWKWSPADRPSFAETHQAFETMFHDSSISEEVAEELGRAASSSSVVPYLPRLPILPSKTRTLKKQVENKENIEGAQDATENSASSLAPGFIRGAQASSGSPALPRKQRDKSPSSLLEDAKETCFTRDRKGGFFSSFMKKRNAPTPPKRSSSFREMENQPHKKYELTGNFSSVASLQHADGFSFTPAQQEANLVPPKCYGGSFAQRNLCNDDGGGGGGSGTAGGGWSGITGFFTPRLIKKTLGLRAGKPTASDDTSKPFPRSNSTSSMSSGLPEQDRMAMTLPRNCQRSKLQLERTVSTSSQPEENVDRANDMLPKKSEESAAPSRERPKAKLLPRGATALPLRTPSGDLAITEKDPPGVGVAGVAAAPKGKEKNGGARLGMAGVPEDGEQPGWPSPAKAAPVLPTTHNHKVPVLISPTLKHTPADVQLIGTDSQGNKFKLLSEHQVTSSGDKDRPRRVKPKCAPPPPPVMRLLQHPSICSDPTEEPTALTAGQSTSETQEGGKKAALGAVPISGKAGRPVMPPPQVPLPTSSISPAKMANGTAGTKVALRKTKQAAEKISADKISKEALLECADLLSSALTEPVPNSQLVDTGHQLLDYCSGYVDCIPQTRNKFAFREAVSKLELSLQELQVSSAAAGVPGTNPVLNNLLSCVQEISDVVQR

[19] = target: Tyrosine-protein kinase ABL2 (Homo sapiens) (UniProt P42684); conditions: at 1 µM
[20] = target: Tyrosine-protein kinase receptor UFO (Homo sapiens) (UniProt P30530); conditions: at 0.1 µM;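 also: values are mean percent inhibition of AXL from the GSK PKIS screen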
Chain of Tyrosine-protein kinase receptor UFO (Homo sapiens) (P30530 whole entry): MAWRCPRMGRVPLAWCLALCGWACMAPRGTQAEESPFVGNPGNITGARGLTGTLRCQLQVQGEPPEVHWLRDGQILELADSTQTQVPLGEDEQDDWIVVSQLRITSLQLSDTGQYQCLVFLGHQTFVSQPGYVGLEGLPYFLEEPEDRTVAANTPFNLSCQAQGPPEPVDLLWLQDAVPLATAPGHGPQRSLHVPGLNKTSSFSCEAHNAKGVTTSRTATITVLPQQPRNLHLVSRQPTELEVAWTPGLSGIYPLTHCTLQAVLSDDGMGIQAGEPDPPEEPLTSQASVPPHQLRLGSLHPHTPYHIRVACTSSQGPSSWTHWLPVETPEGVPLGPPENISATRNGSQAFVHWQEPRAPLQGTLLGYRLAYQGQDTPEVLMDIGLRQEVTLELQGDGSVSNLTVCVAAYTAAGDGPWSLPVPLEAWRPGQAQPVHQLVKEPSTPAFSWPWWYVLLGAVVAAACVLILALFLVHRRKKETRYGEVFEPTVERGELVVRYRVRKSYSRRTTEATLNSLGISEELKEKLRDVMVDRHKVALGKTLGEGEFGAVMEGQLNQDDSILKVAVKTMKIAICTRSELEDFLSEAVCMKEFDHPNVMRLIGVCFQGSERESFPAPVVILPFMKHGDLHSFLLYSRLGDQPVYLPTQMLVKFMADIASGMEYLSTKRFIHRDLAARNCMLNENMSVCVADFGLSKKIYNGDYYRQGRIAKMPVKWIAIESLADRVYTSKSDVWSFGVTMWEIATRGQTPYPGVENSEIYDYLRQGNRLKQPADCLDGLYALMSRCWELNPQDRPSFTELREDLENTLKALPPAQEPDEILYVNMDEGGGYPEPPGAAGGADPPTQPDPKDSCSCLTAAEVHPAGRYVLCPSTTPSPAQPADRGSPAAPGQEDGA

Chain of Serine/threonine-protein kinase PAK 6 (Homo sapiens) (Q9NQU5 whole entry, looked up): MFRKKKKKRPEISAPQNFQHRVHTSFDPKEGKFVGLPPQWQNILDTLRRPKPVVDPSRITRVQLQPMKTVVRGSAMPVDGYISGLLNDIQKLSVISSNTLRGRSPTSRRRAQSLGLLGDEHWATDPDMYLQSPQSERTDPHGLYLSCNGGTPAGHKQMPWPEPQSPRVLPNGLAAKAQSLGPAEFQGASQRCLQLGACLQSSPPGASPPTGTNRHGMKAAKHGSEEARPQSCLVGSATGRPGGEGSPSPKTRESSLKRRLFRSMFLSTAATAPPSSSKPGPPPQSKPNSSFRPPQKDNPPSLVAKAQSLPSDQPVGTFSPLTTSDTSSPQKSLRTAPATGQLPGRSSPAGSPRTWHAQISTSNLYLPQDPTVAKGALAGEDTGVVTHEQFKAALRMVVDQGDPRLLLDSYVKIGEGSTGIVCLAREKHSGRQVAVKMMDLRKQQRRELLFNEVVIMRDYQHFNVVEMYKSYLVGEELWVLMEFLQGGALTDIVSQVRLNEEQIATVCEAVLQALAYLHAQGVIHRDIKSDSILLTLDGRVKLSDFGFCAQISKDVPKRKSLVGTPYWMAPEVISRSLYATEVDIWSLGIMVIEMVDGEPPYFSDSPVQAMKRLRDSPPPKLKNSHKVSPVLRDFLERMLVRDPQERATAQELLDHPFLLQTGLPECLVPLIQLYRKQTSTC

| Structure (SMILES) | inhibition [1] [%] | inhibition [2] [%] | inhibition [3] [%] | inhibition [4] [%] | inhibition [5] [%] | inhibition [6] [%] | inhibition [7] [%] | inhibition [8] [%] | inhibition [9] [%] | inhibition [10] [%] | inhibition [11] [%] | inhibition [12] [%] | inhibition [13] [%] | inhibition [14] [%] | inhibition [15] [%] | inhibition [16] [%] | inhibition [17] [%] | inhibition [18] [%] | inhibition [19] [%] | inhibition [20] [%] |
| --- | --- | --- | --- | --- | --- | --- | --- | --- | --- | --- | --- | --- | --- | --- | --- | --- | --- | --- | --- | --- |
| CNC(=O)c1cccc(C#Cc2cncnc2Nc2ccc(OCc3cccc(F)c3)c(Cl)c2)c1 | 0.68 | 0.14 | 0.64 | 0.79 | 1.44 | 0.11 | 2.15 | 1.53 | 2.58 | 1.23 | 2.43 | 0.77 | 3.36 | 0.98 | 5.91 | 1.88 | 3.83 | 2.79 | 4.76 | -1.87 |
| COC(=O)Nc1nc2ccc(Oc3ccc(NC(=O)Nc4cccc(Cl)c4)cc3)cc2[nH]1 | -1.03 | 3.36 | 8.54 | 15.3 | 40.9 | 37.5 | 56.3 | 35.7 | 59.7 | 23.3 | 42.4 | 7.43 | 22 | 6.59 | 13.3 | 1.45 | 2.26 | 12.3 | 28.8 | -5.74 |
| Cc1ccc2c(-c3ccnc(Nc4ccccc4)n3)c(-c3ccc(F)cc3)nn2n1 | 5.13 | 3.13 | 15.7 | 7.21 | 36 | 15.1 | 56.4 | 12 | 49.9 | 4.75 | 20.2 | 11.5 | 42.2 | 5.24 | 35.5 | 2.29 | 5.55 | 4.61 | 34.1 | -5.33 |
| CC(C)(CO)CNC(=O)c1ccc2c(c1)/C(=N/Nc1ccc(S(N)(=O)=O)cc1)C(=O)N2 | 1.5 | -0.35 | 9 | -2.04 | 9.98 | -0.43 | 9.9 | -0.04 | 9.08 | -2 | 8.62 | -0.6 | 12.8 | -2.29 | 10.7 | -0.91 | -1.23 | -1.16 | 3.31 | 1.56 |
| NS(=O)(=O)c1ccc(Nc2ncc(-c3ccccc3)o2)cc1 | 8.68 | 4.6 | 17.8 | 8.3 | 39.3 | 3.46 | 40.1 | 4.58 | 28.1 | 3.72 | 17.9 | 5.61 | 26.6 | 5.37 | 37.9 | 1.53 | 6.29 | 4.93 | 42 | -5.59 |
| COc1cc(/C=N/Nc2ncnc3[nH]ncc23)ccc1O | 4.44 | 36.5 | 83.4 | 45.9 | 87.6 | 42.9 | 87.9 | 47.9 | 88.3 | 8.14 | 47.4 | 52.5 | 87.3 | 35.1 | 78.9 | 1.72 | 8.84 | 15.6 | 65.7 | -3.29 |
| COc1cc(Nc2nccc(Nc3ccc4c(C)n[nH]c4c3)n2)cc(OC)c1OC | -1.27 | 18.5 | 67.2 | 30.1 | 78.3 | 28.9 | 75.6 | 24.5 | 72.7 | 1.65 | 14.3 | 37.6 | 83.6 | 20.3 | 69.7 | 5.55 | 39.3 | 18.4 | 69.9 | 0.91 |
| CCN(CC)S(=O)(=O)c1ccc(OC)c(Nc2ncc(-c3ccccc3)o2)c1 | 4.66 | 1.69 | 28.2 | 4.61 | 32.8 | 6.41 | 38.4 | 5.31 | 38.5 | 1.63 | 8.65 | 9.09 | 41.8 | 3.01 | 28.1 | 0.5 | 4.19 | 6.09 | 36.6 | 0.5 |
| FC(F)(F)c1cccc(-c2nn3ncccc3c2-c2ccnc(Nc3ccc4c(c3)OCCO4)n2)c1 | -1.75 | 3.04 | 9.11 | 6.97 | 36.6 | 10.1 | 50 | 9.57 | 45.2 | 10.1 | 32.5 | 5.94 | 30.6 | 3.95 | 30.4 | 2.44 | 3.89 | 4.21 | 32.1 | -5.2 |
| c1ccc(-c2nc3n(c2-c2ccc4c(c2)OCO4)CCC3)nc1 | -6.18 | 1.4 | 3.7 | 0.35 | 2.48 | 1.01 | 3.51 | 0.69 | 3.62 | 0.65 | 6.07 | 1.92 | 3.95 | 0.85 | 6.39 | 0.99 | 1.4 | 0.69 | 4.67 | -1.96 |
| O=S(=O)(CCNCc1ccc(-c2ccc3ncnc(Nc4ccc(OCc5cccc(F)c5)c(Cl)c4)c3c2)o1)c1ccccc1 | 0.68 | 3.29 | 4.49 | 5.17 | 6.8 | 1.27 | 2.88 | 5.71 | 6.36 | 2.35 | 3.4 | 5.4 | 6.85 | 5.27 | 10.1 | 4.32 | 6.67 | 4.64 | 8.2 | -7.43 |
| Fc1ccc(-c2nn3ccccc3c2-c2ccncc2)cc1 | -2 | 1.77 | 2.14 | 1.59 | 4.98 | -1.48 | 8.75 | 0.48 | 6.96 | 0.16 | 4.09 | 1.97 | 4.11 | 1.42 | 9.29 | 0.44 | 1.88 | 3.94 | 7.98 | -2.22 |
